According to PubChem BioAssay AID1347165 (National Center for Advancing Translational Sciences (NCATS), 2019):
Where “and” joins values, the source holds several entries; their conditions need not be identical. Identical values can stand only once. The campaign covered roughly 220,000 compounds. About 5,700 (2.6%) were called active. Inconclusive results (about 18%) are left out. Calls come from the whole dose curve; as a rule, active = well fitted inhibition curve with a large enough effect; inconclusive = small, poorly fitted or top-dose-only effect; inactive = no such curve, though single readings can be large or run the other way. Shown is part of a subset that was picked to be rich in actives.

Biological target: Lysine-specific demethylase 5B (Homo sapiens) (UniProt Q9UGL1)
Sequence (Q9UGL1 whole entry, looked up): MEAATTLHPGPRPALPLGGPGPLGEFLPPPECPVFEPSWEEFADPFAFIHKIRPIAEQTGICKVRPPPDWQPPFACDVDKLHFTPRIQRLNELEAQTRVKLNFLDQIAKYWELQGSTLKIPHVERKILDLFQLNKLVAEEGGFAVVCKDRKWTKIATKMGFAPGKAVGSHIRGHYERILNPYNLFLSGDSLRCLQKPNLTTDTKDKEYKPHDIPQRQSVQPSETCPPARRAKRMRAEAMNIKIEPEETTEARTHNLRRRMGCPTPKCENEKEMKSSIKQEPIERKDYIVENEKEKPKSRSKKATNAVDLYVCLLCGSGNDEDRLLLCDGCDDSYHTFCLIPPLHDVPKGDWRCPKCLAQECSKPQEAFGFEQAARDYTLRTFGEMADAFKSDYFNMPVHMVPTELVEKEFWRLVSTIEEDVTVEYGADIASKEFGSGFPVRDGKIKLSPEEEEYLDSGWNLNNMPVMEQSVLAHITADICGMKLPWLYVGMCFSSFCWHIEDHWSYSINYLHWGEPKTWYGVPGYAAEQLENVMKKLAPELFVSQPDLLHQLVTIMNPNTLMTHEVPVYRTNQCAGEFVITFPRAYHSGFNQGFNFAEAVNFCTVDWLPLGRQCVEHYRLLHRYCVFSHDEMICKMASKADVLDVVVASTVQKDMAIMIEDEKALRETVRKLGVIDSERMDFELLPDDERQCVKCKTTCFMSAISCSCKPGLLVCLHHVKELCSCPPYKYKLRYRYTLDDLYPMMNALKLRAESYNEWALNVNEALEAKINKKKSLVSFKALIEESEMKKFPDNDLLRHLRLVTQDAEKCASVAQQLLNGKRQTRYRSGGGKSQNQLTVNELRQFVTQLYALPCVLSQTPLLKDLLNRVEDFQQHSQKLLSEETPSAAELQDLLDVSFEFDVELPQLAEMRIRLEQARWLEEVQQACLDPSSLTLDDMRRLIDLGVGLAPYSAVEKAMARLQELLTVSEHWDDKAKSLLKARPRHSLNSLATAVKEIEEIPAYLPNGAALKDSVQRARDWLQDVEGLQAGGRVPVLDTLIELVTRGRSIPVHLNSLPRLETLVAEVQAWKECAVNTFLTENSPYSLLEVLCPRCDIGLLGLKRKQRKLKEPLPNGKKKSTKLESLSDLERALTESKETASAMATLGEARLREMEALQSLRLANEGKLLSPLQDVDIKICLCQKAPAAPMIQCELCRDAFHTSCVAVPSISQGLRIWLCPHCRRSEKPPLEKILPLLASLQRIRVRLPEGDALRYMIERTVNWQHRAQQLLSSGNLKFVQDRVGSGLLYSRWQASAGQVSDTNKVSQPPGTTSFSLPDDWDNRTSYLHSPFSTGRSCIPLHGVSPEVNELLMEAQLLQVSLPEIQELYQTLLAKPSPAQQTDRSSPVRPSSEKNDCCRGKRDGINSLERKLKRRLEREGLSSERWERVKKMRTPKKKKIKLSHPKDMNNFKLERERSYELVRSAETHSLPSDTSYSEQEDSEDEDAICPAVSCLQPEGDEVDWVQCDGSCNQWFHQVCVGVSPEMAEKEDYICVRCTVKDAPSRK
Assay: Primary screen for KDM5B Histone Demethylases FDH-coupled qHTS; note: nearly all actives have a fitted effect of over 70% in size; for activity change, negative = inhibition: 0% is about no effect
Conditions: FDH-coupled NADH fluorescence (FDH is formaldehyde dehydrogenase); series mostly up to 57.7 µM; activity change, negative = inhibition: at the top concentration
Summary of the method: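 Coupled FDH/NAD⁺ fluorescence readout. KDM5BΔAP 200 nM final; compound titration, 10 min RT preincubation; substrate mix 12.5 µM H3K4me3, 25 µM 2-OG, 50 µM Fe(II), 100 µM ascorbate, 0.25 mM NAD⁺, 0.25 U/mL FDH; ΔRFU over 30 min.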
Potency is the fitted concentration of half-maximal effect.

Potency, active:
c1cc(-c2nc3ccncc3[nH]2)ccn1 126 µM and 31.6 µM
C=CCNC(=O)C(NC(=O)c1cccc(OC)c1)C1CCN(C(=O)c2ccccc2F)CC1 (configuration not stated) 31.6 µM
COCCNC(=O)Cc1c[nH]c2ncc(-c3cccnc3OC)cc12 31.6 µM
O=C(NCc1cccnc1)c1ccc2c(c1)n(Cc1ccc(F)cc1)c(=O)c1ccnn12 25.1 µM
CN(C)C[C@@H]1CN(Cc2ccccn2)C[C@H]1NC(=O)c1ccc2cc[nH]c2c1 28.2 µM
COc1ccc(-c2cc3c(=O)n(CCNC(=O)c4ccc(OC)cc4OC)ccn3n2)cc1 35.5 µM
Cc1ccccc1CNC(=O)CN1C(=O)C2(CCNCC2)Nc2ccccc21 14.1 µM
O=C(NCc1nnc2cc(-c3nc(C4CC4)no3)ccn12)c1ccc(F)cc1Cl 28.2 µM
CN(C)c1cccc(-c2cn(C)c(=O)n3cc(COc4ccc(Cl)cc4)nc23)c1 25.1 µM
CC(C)CNc1ccc2nnc(-c3ccccn3)n2n1 31.6 µM
O=C(CCNc1c(-c2ccccc2)nc2cnccn12)N1CCC(N2CCCCC2)CC1 28.2 µM
CN(C)C[C@@H]1CN(C)C[C@H]1NC(=O)c1cc2ccccc2[nH]1 25.1 µM
Cc1cccc(C)c1-c1nc(C(=O)N2CCN(c3ncccn3)CC2)n2ccccc12 31.6 µM and 28.2 µM
COc1cccc(CN2CCc3c(cc(C(=O)NCCN4CCCCC4)n3C)C2)c1 22.4 µM
O=C(Cc1ccc(Cl)cc1)N1CCc2c(nc3cc[nH]n3c2=O)C1 31.6 µM
Cc1c(-c2ccc(F)cc2)[nH]c2ccc(CNC(=O)c3ccc(CO)o3)cc12 22.4 µM
O=C1CN(Cc2cc3cc4c(cc3[nH]c2=O)OCO4)CCCN1 20 µM
COc1ccccc1-c1ccc(C(=O)O)cc1 112 µM
O=C(NC1CCN(c2cc(-c3ccc(Cl)cc3)[nH]n2)C1)c1c[nH]c2ccccc12 (configuration not stated) 11.2 µM
COc1ccccc1C(=O)N1CCc2c(nc3cc(-c4ccccc4Cl)[nH]n3c2=O)C1 22.4 µM
COCCOCC(=O)N1CCC2(CC1)c1[nH]c3ccc(OC)cc3c1CCN2C 28.2 µM

Activity change, negative = inhibition, inactive:
COC(=O)[C@@H](NC(=O)Nc1cc(-c2n[nH]c(=O)c3ccccc23)ccc1C)C(C)C -3.59%
COc1ccc(-c2noc(-c3cccn3CC(=O)Nc3cc(Cl)ccc3OC)n2)cc1F 27.2%
COc1ccc(C(=O)Nc2oc3ccc(Cl)cc3c(=O)c2-c2cc(OC)c(OC)c(OC)c2)cc1 0.542%
COc1ccc2cc(C(=O)NCC3CCCO3)[nH]c2c1 (configuration not stated) -50.3%
CC1CCN(c2ccc(NC(=O)Cn3c(-c4cscn4)nc4ccccc43)cc2)CC1 -5.67%
O=C1NC(C(=O)NCc2ccccn2)Cn2cccc21 (configuration not stated) -25.1%
COc1cccc(/C=C2\C=C(c3ccc(C)cc3)OC2=O)c1OC(C)=O -8.74%
CCOC(=O)C1CCN(CCC(=O)Nc2cc(OC)cc(OC)c2)CC1 -4.23%
O=C(OC1CCOC1=O)c1ccccc1SC1CCOC1=O (configuration not stated) -15.3%
COCCC(=O)NCC1Cn2cccc2C(=O)N1Cc1ccccc1 (configuration not stated) -21.7%
O=C(c1cccnc1)N1CCN(c2cc(-c3ccccc3)[nH]n2)CC1 11.3%
COc1cccc(CC(=O)NCCc2noc(-c3cccnc3)n2)c1 12.9%
O=C(Cc1ccc(F)cc1)N1CCCC(c2nn(-c3ccc(Cl)cc3)c(=O)[nH]2)C1 (configuration not stated) -5.65%
COc1cccc(CNC(=O)N2CCN(Cc3ccc(Br)s3)CC2)c1 1.67%
CC(C)OCCC(=O)N1CCCC(CN2CCN(c3ccccn3)CC2)C1 (configuration not stated) 8.81%
O=C(O)CNS(=O)(=O)c1cccc(F)c1 -20.7%
Cc1ccc(-c2nc3ccc(C(=O)N4CCC(CC(=O)N5CCCCCC5)CC4)cc3o2)cc1 3.43%
O=C(O)COc1ccc2c(=O)c(Oc3ccc(Cl)cc3)coc2c1 -20.5%
O=C(Cn1ccn2nc(-c3ccc(F)cc3)c(CO)c2c1=O)NC1CCCC1 -16.7%
COc1cccc(OCCN(C)Cc2cn(-c3ccccc3)nn2)c1 5.71%
O=C(N/N=C/c1ccccc1Cl)c1ccc(Cl)s1 -3.13%
Cc1csc2nc(COc3ccc(NC(=O)C4CCCCC4)cc3)cc(=O)n12 -1%
O=c1cc(-c2cccnc2)oc2c(-c3ccccc3O)nccc12 -14.1% [at 86.2 µM]
CSc1ccc(CN(C)S(=O)(=O)c2ccc3c(c2)OCCCO3)cc1 -4.45%
CN(C)C(=O)CN1C(=O)c2ccccc2C1c1cn(C)c2ccccc12 (configuration not stated) 4.47%
CCCn1nc(C(=O)Nc2sc3c(c2C(N)=O)CCC3)c2ccccc2c1=O -13.1%
O=C(N[C@@H]1CN(Cc2c(F)cccc2F)C[C@H]1CO)c1ccccc1 -10.1%
CCN1CCC(N(C(=O)c2cc3ccccc3n2C)C2CC2)CC1 0.923%
O=C(NCCN1CCCCC1)C(=O)Nc1cccc2[nH]ccc12 -14.9%
COc1ccc(NC(=O)c2cnc3ccccc3n2)c(OC)c1 -11.9%
CCOc1ccc(/C=C2/Cc3c(O)cccc3C2=O)cc1 11.1%
CC(Sc1ccc2c(c1)OCCCO2)C(=O)O (configuration not stated) -13.6%
CCOc1ccc(C(=O)Nc2ccc3oc(C)nc3c2)cc1OCC -8.51%
CCCn1nc(C(=O)OCc2nc(-c3cccc(OC)c3)no2)c2ccccc2c1=O -10.6%
O=C(/C=C/c1ccc(F)cc1)NNC(=O)c1ccc(NC(=O)C2CCCCC2)cc1 22.8%
CCCCS(=O)CC(O)CCl (configuration not stated) 20%
O=C(/C=C/c1ccc(Cl)cc1Cl)Nc1ccc(-c2ccccc2)cc1 -2.18%
CN1CCc2c([nH]c3ccccc23)C12CCN(C(=O)c1nccc3ccccc13)CC2 1.36%
Cc1ccc2nc(NC(C)(C)CO)nc(-c3ccccc3)c2c1 120%
COc1cccc(NC(=O)c2csnn2)c1 -29.2%
O=C(NC(=S)NC1CCCCC1)c1ccc(Cl)cc1 -10.9%
CCCCN1C(=O)NC(c2ccc(OC)cc2)C2=C1COC2=O (configuration not stated) 1.95%
CN(C)c1ccc(C(=O)/C=C/c2ccncc2)cc1 -12.3%
CCOc1ccc(CC(=O)N2CCC(C3CCN(C(=O)NC)CC3)C2)cc1 (configuration not stated) 4.36%
Cc1cccc(NC(=O)CSCC(=O)Nc2nnc(C3CC3)s2)c1 -10.8%
CCCn1c(CN2CCCCC2)nc2cc(NC(=O)c3cc(OC)c(OC)c(OC)c3)ccc21 5.88%
CC(C)NC(=S)N/N=C1\CCc2ccccc21 -6.15%
Fc1ccc(CNC[C@H]2Cn3c(-c4ccc5c(c4)OCCO5)cnc3CO2)cc1 -24.6% [at 86.2 µM]
COCc1cc(=O)n(CC(=O)NCc2ccc(C)cc2)c(N2CCOCC2)n1 -28%
Cc1ccc(NC(=O)Cn2cccc2-c2nc(-c3ccc4c(c3)OCO4)no2)cc1Cl 3.09%
Cc1cccc(NC(CNS(=O)(=O)c2ccccc2)c2ccccc2)c1 (configuration not stated) -32.1%
O=C(CC(NC(=O)c1ccccc1)c1ccccc1)NCc1cccs1 (configuration not stated) 16.9%
COc1ccccc1-n1nc(CC(N)=O)nc1C1CCCCn2nnnc21 (configuration not stated) -0.916%
O=C(CSc1nccn1Cc1ccc(F)cc1)NCc1ccccc1 4.1%
Cc1ccc(-c2nc(C#N)c(NCCCn3ccnc3)o2)cc1 299%
CC1CCCN(CC(=O)Nc2cc(Cl)ccc2Oc2ccccc2)C1 (configuration not stated) 21.3%
COc1ccc(OC2CCN(C(C)=O)CC2)c(C(=O)N(C)Cc2ccc3nccnc3c2)c1 -11.7%
C=CCOc1cccc(NC(=O)c2ccccc2Cl)c1 17.9%
COc1ccc(C(=O)OCC(=O)NCCCc2ccccc2)cc1OC 31.7%
COc1ccccc1-c1cn(C)c(=O)n2cc(COc3ccc(C(=O)O)cc3)nc12 3.44% [at 86.2 µM]
CN(C)Cc1cn2c(=O)n(C)cc(-c3cccc(OCc4ccccc4)c3)c2n1 -36.6% [at 86.2 µM]
COc1ccc(-c2csc3c2NC(=O)CC3c2ccc(OCC(N)=O)c(OC)c2)cc1 (configuration not stated) 15.1%
CCc1nc(-c2ccc(OC3CCN(C(=O)Cc4c[nH]c5ccccc45)C3)cc2)no1 (configuration not stated) 7.34%
CCC(C)C(NC(=O)NCc1ccc(C)cc1)C(=O)O (configuration not stated) 23.5%
Cc1nn2c(c1-c1ccccc1C(C)C)N(C(=O)c1cnccn1)CCC2 4.8% [at 86.2 µM]
CSc1ccc(CNC(=O)c2noc(-c3ccc(C)cc3)n2)cc1 -6.66%
Cn1ncc2c(Nc3cccc4c3CCCC4)ncnc21 -4.66%
O=C1CC(c2nc(-c3ccc(Oc4ccccc4)cc3)no2)CN1c1ccccc1 (configuration not stated) 21.5%
COc1ccc(-c2onc(C)c2C(=O)NCc2ccc3c(c2)OCO3)cc1 -8.26%
CC(C)c1ccc(/C=C/C(=O)NCCCN2CCOCC2)cc1 13.3%
CCc1c(C)sc(NC(=O)C(CC)CC)c1C#N -13.5%
CCOC(=O)c1ccc(NC(=O)Cn2c(=O)cc(C)c3c(C)nn(-c4cccc(F)c4)c32)cc1 2.81%
O=C(CCn1cncn1)N1CCc2[nH]nc(-c3cccc4ccccc34)c2C1 -15%
COc1ccc(CNC(=O)C2CCCC2)cc1 7.63%
Cc1ccc(CNC(=O)c2cc(=O)c3ccc(C)c(C)c3o2)cc1 13.1%
CC(Sc1nc(CN2CCOCC2)nc2ccccc12)C(=O)NC1CCCCCC1 (configuration not stated) 23.1%
CCCC(=O)Nc1ccc(-c2csc(NC)n2)cc1 -0.547%
COc1ccc(-c2[nH]nc3ncc(-c4ccccc4)nc23)c(C)c1 -17.3% [at 86.2 µM]
O=S(=O)(NCCc1cn2ccccc2n1)c1cc(Cl)ccc1Cl 19.3%
CCCS(=O)(=O)N1Cc2c(ncn2Cc2ccc(Cl)cc2)C[C@H]1C(=O)OC -11.5% [at 86.2 µM]
COc1ccc(CN[C@@H]2CCC[C@@H](C(=O)NCc3cc(C)on3)CC(=O)N(C)C2)cn1 -11.1% [at 86.2 µM]
